Reference: PubChem BioAssay AID1159580 (chemical genetic matrix, 2015)
Screen size: about 5,500 compounds; about 2,000 (36%) were called active. Not shown: some 18% with an inconclusive outcome. No stated cut-off is given here; in the data, active means normalized growth mostly below about 0.91 (no sharp cut-off); inconclusive means no clear call, values can overlap the other calls; inactive means mostly above about 0.92. This is one part of the list.

Test: chemical genetic growth profiling, strain panel (AID 1159580);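 further: tested at 20 µM; growth read once vehicle control cultures reached saturation at 30 °C; 1 = growth at the plate median or of vehicle wells; lower values mean less growth of the strain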
Settings: S. cerevisiae deletion strains, growth OD
[1] = locus YAL040C, strain CLN3, active compounds read low
[2] = locus YCL061C, strain MRC1 (second series), active compounds read low
[3] = locus YER002W, strain NOP16, active compounds read low
[4] = locus YMR263W, strain SAP30, active compounds read low
[5] = locus YNL153C, strain GIM3, active compounds read low
[6] = locus YNL175C, strain NOP13, active compounds read low
[7] = locus YNL197C, strain WHI3, active compounds read low
[8] = locus YNL224C, strain SQS1, active compounds read low
[9] = locus YNL322C, strain KRE1, active compounds read low
[10] = locus YOR083W, strain WHI5 (second series), active compounds read low
[11] = locus YPL055C, strain LGE1, active compounds read low
[12] = locus YPL241C, strain CIN2, active compounds read low
[13] = locus YAR019C, strain CDC15, active compounds read low
[14] = locus YBL105C, strain PKC1, active compounds read low
[15] = locus YBR135W, strain CKS1, active compounds read low
[16] = locus YBR136W, strain MEC1, active compounds read low
[17] = locus YBR160W, strain CDC28, active compounds read low
[18] = locus YDL017W, strain CDC7, active compounds read low
[19] = locus YDL028C, strain MPS1, active compounds read low
[20] = locus YDL101C, strain DUN1, active compounds read low
[21] = locus YDL108W, strain KIN28, active compounds read low
[22] = locus YDL132W, strain cdc53, active compounds read low
[23] = locus YDL214C, strain PRR2, active compounds read low
[24] = locus YDR052C, strain DBF4, active compounds read low
[25] = locus YDR054C, strain cdc34, active compounds read low
[26] = locus YDR226W, strain ADK1, active compounds read low
[27] = locus YDR477W, strain SNF1, active compounds read low
[28] = locus YER123W, strain YCK3, active compounds read low
[29] = locus YER133W, strain GLC7, active compounds read low
[30] = locus YFL009W, strain cdc4, active compounds read low
[31] = locus YFL029C, strain CAK1, active compounds read low
[32] = locus YFR003C, strain YPI1, active compounds read low
[33] = locus YFR019W, strain FAB1, active compounds read low
[34] = locus YFR028C, strain CDC14, active compounds read low
[35] = locus YGR040W, strain KSS1, active compounds read low
[36] = locus YGR052W, strain FMP48, active compounds read low
[37] = locus YGR092W, strain DBF2, active compounds read low
[38] = locus YHR030C, strain SLT2, active compounds read low
[39] = locus YHR079C, strain IRE1, active compounds read low
[40] = locus YHR082C, strain KSP1, active compounds read low
[41] = locus YHR205W, strain SCH9, active compounds read low
[42] = locus YIL147C, strain SLN1, active compounds read low
[43] = locus YJL095W, strain BCK1, active compounds read low
[44] = locus YJL128C, strain PBS2, active compounds read low
[45] = locus YJL157C, strain FAR1, active compounds read low
[46] = locus YJR016C, strain ILV3, active compounds read low
[47] = locus YJR066W, strain TOR1 (second series), active compounds read low
[48] = locus YJR066W, strain TOR1, active compounds read low
[49] = locus YKL048C, strain ELM1, active compounds read low
[50] = locus YKL067W, strain YNK1, active compounds read low
[51] = locus YKL101W, strain HSL1, active compounds read low
[52] = locus YKL193C, strain SDS22, active compounds read low
[53] = locus YKL203C, strain TOR2, active compounds read low
[54] = locus YLR113W, strain HOG1, active compounds read low
[55] = locus YLR133W, strain CKI1, active compounds read low
[56] = locus YLR403W, strain SFP1, active compounds read low
[57] = locus YML070W, strain DAK1, active compounds read low
[58] = locus YMR001C, strain CDC5, active compounds read low
[59] = locus YMR205C, strain PFK2 (second series), active compounds read low
[60] = locus YMR277W, strain FCP1, active compounds read low
[61] = locus YNL006W, strain LST8, active compounds read low
[62] = locus YNL020C, strain ARK1, active compounds read low
[63] = locus YNL161W, strain CBK1, active compounds read low
[64] = locus YNL183C, strain NPR1, active compounds read low
[65] = locus YNL207W, strain RIO2, active compounds read low
[66] = locus YNL222W, strain SSU72, active compounds read low
[67] = locus YNL307C, strain MCK1 (second series), active compounds read low
[68] = locus YOL078W, strain AVO1, active compounds read low
[69] = locus YOL136C, strain PFK27, active compounds read low
[70] = locus YOR061W, strain CKA2, active compounds read low
[71] = locus YOR119C, strain RIO1, active compounds read low
[72] = locus YOR231W, strain MKK1, active compounds read low
[73] = locus YOR329C, strain SCD5, active compounds read low
[74] = locus YPL031C, strain PHO85, active compounds read low
[75] = locus YPL153C, strain RAD53, active compounds read low
[76] = locus YPL204W, strain HRR25, active compounds read low
[77] = locus YPL209C, strain IPL1, active compounds read low
[78] = locus YPL256C, strain CLN2, active compounds read low
[79] = locus YPR025C, strain CCL1, active compounds read low
[80] = locus YPR106W, strain ISR1, active compounds read low
[81] = locus YPR111W, strain DBF20, active compounds read low
[82] = strain NNK1, active compounds read low
[83] = strain TSCII, active compounds read low
[84] = locus YAL013W, strain DEP1, active compounds read low
[85] = locus YDR363W, strain ESC2, active compounds read low
[86] = locus YGR078C, strain PAC10, active compounds read low
[87] = locus YMR307W, strain GAS1, active compounds read low

Measured: normalized growth

C#CC(N)CCC(=O)O (stereo not given)
inactive: [1] 1.02 | [2] 1.01 | [3] 1.01 | locus YGR229C, strain SMI1, active compounds read low 1.01 | [4] 1.01 | [5] 1 | [6] 1.02 | [7] 1.02 | [8] 1 | [9] 1.01 | [10] 0.988 | [11] 0.989 | [12] 1.01

S=C(Nc1cc(Cl)c(Cl)cc1Cl)Nc1ccccc1Br
active: [38] 0.67 | [54] 0.828 | [78] 0.809
inactive: [13] 0.958 | [14] 0.969 | [15] 0.964 | [16] 0.953 | [17] 0.961 | [18] 0.963 | [19] 0.953 | [20] 0.977 | [21] 0.958 | [22] 0.96 | [23] 0.884 | [24] 0.97 | [25] 0.969 | [26] 0.947 | [27] 0.875 | [28] 0.833 | [29] 0.87 | [30] 0.963 | [31] 0.949 | [32] 0.969 | [33] 0.899 | [34] 0.943 | [35] 0.861 | [36] 0.848 | [37] 0.77 | [39] 0.82 | [40] 0.822 | [41] 0.812 | [42] 0.939 | [43] 0.796 | [44] 0.927 | [45] 0.898 | [46] 0.961 | [47] 0.848 | [48] 0.786 | [49] 0.911 | [50] 0.892 | [51] 0.842 | [52] 0.96 | [53] 0.913 | [55] 0.861 | [56] 0.754 | [57] 0.86 | [58] 0.957 | [59] 0.873 | [60] 0.959 | [61] 0.984 | [62] 0.844 | [63] 0.977 | [64] 0.791 | [65] 0.962 | [66] 0.97 | [67] 0.839 | [68] 0.962 | [69] 0.854 | [70] 0.749 | [71] 0.869 | [72] 0.846 | [73] 0.975 | [74] 0.873 | [75] 0.837 | [76] 0.848 | [77] 0.966 | [79] 0.966 | [80] 0.942 | [81] 0.935 | [82] 0.961 | [83] 0.953

S=C(NNc1ccccc1)Nc1cc(Cl)ccc1Cl
inactive: [13] 0.963 | [14] 0.958 | [15] 0.96 | [16] 0.962 | [17] 0.963 | [18] 0.962 | [19] 0.97 | [20] 0.963 | [21] 0.974 | [22] 0.959 | [23] 0.953 | [24] 0.966 | [25] 0.939 | [26] 0.985 | [27] 0.945 | [28] 0.921 | [29] 0.958 | [30] 0.974 | [31] 0.95 | [32] 0.961 | [33] 1 | [34] 0.965 | [35] 0.94 | [36] 1.02 | [37] 0.726 | [38] 0.853 | [39] 0.909 | [40] 0.935 | [41] 0.938 | [42] 0.965 | [43] 0.918 | [44] 0.967 | [45] 0.947 | [46] 0.961 | [47] 0.934 | [48] 0.894 | [49] 0.951 | [50] 0.976 | [51] 0.957 | [52] 0.955 | [53] 1 | [54] 0.874 | [55] 0.955 | [56] 0.936 | [57] 0.948 | [58] 0.959 | [59] 0.98 | [60] 0.957 | [61] 0.971 | [62] 0.964 | [63] 0.956 | [64] 0.957 | [65] 0.946 | [66] 0.957 | [67] 0.914 | [68] 0.958 | [69] 0.953 | [70] 0.909 | [71] 0.958 | [72] 0.928 | [73] 0.952 | [74] 0.925 | [75] 0.922 | [76] 0.938 | [77] 0.964 | [78] 0.893 | [79] 0.96 | [80] 0.964 | [81] 0.973 | [82] 0.964 | [83] 0.957

NC(CCCP(=O)(O)O)C(=O)O (stereo not given)
inactive: [84] 0.993 | [1] 1.01 | [2] 1 | [85] 1.09 | [3] 0.993 | [86] 1.02 | [4] 1 | [87] 0.982 | [6] 1.01 | [7] 1 | [8] 1.02 | [9] 1 | [10] 1.01 | [11] 0.977 | [12] 0.993

O=C1NC(c2cccc([N+](=O)[O-])c2)=CCN1c1ccccc1O
inactive: [84] 0.998 | [1] 0.994 | [2] 1.01 | [85] 1.01 | [3] 1 | [86] 1.02 | locus YJR075W, strain HOC1, active compounds read low 1.01 | [4] 1 | [87] 1 | [5] 1.05 | [6] 1 | [7] 1.01 | [8] 0.995 | [9] 0.998 | [10] 1.01
